Values joined by “and” are separate entries in the source; they are usually repeats but may differ in a detail not shown here. Equal values may be shown once. This is part of a sample that, as a whole, favours compounds with a hit. Of some 83,000 tested, about 20% had one in any assay.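 Interpretation: 100, growth as untreated; towards 0, rising growth inhibition; 0, no net growth; 0 to -100, cell death. Compounds scoring below 10 were considered active.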 Active and inactive are the calls of the source.

Growth data for five compounds are collected here from PubChem BioAssay (NCI).

Assay in all cases: NCI-60 one-dose screen, 48 h (100 = growth as untreated, 0 = no growth, -100 = all killed)
One assay concerns BT-549 breast. As to conditions: 10 µM unless noted.
The test system of a further assay is MDA-MB-435 melanoma. Particulars: 10 µM unless noted.
The next assay concerns SW-620 colon. Particulars: 10 µM unless noted.
For another assay, the system named is MCF7 breast. As to conditions: 10 µM.
A further assay has as its system HCT-116 colon. Particulars: 10 µM unless noted.
In the next assay the test system is HCC-2998 colon. Particulars: 10 µM unless noted.
A further assay deals with KM12 colon. As to conditions: 10 µM unless noted.

In the case of `CCC1(O)CC(OC2CC(N(C)C)C(OC3CC4OC5CC(=O)C(C)OC5OC4C(C)O3)C(C)O2)c2c(cc3c(c2O)C(=O)c2c(O)ccc(O)c2C3=O)C1C(=O)OC` (stereo not drawn), the growth was -76.3% (active) in the assay on BT-549 breast; -94.1% (active) in the assay on MDA-MB-435 melanoma; -11.4% (active) with SW-620 colon; 2.21% (active) in the assay with MCF7 breast; -2.93% (active) in the assay with HCT-116 colon; -89.9% (active) with HCC-2998 colon. In the assay on KM12 colon, the growth is -55.3% (active).

For `NCCc1ccc(OCc2ccccc2)c(OCc2ccccc2)c1`, the growth is 89.4% (inactive) with BT-549 breast; 88.1% (inactive) in the assay with MDA-MB-435 melanoma; 83.7% (inactive) in the assay on SW-620 colon; 69.9% (inactive) in the assay with MCF7 breast; 61.8% (inactive) with HCT-116 colon; 34.6% (inactive) in the assay on HCC-2998 colon. For the same compound, in the assay on KM12 colon, the growth is 80.7% (inactive).

Turning to `Cc1cc(N=Nc2ccccc2C)ccc1N`, the growth is 69.7% (inactive) in the assay on BT-549 breast; 82.9% (inactive) with MDA-MB-435 melanoma; 84.7% (inactive) in the assay on SW-620 colon; 58.7% (inactive) in the assay with MCF7 breast; 78.1% (inactive) in the assay on HCT-116 colon; 78.2% (inactive) in the assay on KM12 colon.

As to `COc1ccccc1/C=C(/C)[N+](=O)[O-]`, the growth in the assay on BT-549 breast was 83.6% (inactive) and 101% (inactive); in the assay on MDA-MB-435 melanoma, 79.2% (inactive) and 105% (inactive); in the assay on SW-620 colon, 49.8% (inactive) and 106% (inactive); in the assay with MCF7 breast, 7.37% (active) and 105% (inactive); in the assay on HCT-116 colon, 44% (inactive) and 98.6% (inactive); with HCC-2998 colon it was 103% (inactive) and 99% (inactive). Moreover, in the assay on KM12 colon, the growth was 70% (inactive) and 99.8% (inactive).

Take `O=C1c2ccccc2C(=O)C(Cl)C1Cl` (stereo not drawn): the growth in the assay with BT-549 breast is 78.5% (inactive); in the assay on MDA-MB-435 melanoma, 95.9% (inactive); with MCF7 breast it was -62.2% (active); in the assay with HCT-116 colon, -95.7% (active); in the assay with HCC-2998 colon it was 111% (inactive); in the assay on KM12 colon, 56.8% (inactive).
